According to PubChem BioAssay AID431 (Sanford-Burnham Center for Chemical Genomics, 2006):
The whole screen tested about 63,000 compounds, of which about 1,100 (1.7%) were called active. This excerpt belongs to a sample that is enriched for actives. Results with a measured potency or affinity are listed apart. Values without a mark were called inactive.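 How the source made its calls: active means compounds whose percent cytotoxicity in the single-dose primary screen, scaled between solvent and toxic-drug controls, exceeds 50; inactive means the rest.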

Assay: viability loss of HPDE-C7K cells – cell-based, fluorescence, HTS, primary screen (AID 431);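 further: 0% = DMSO solvent wells and 100% = doxorubicin-treated wells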
Details: HPDE-C7K KRASV12 cells, Alamar Blue viability, 48 h; at 10 µM; active compounds read high
Work on CC(=O)Nc1ccc(C(=O)CSc2nnc(Cn3nnc4ccccc43)n2C)cc1 yielded a cytotoxicity of 3.6%. Work on O=C(COc1ccccc1)N(Cc1ccco1)c1ccc(O)cc1 yielded a cytotoxicity of -5.3%. With CCOc1ccc(N(CC(=O)NCc2cccs2)S(=O)(=O)c2c(C)noc2C)cc1 the cytotoxicity was -1.7%. For NC(=O)C1CCN(c2ncnc3c2c(-c2ccccc2)cn3-c2ccccc2)CC1, the cytotoxicity was -9%. For O=S1(=O)C=C(SCCN2CCCCC2)c2ccccc21, the cytotoxicity was 6.2%. In the case of Cc1cc(C(=O)N2CCN(c3cccc(Cl)c3)CC2)c(C)o1, the cytotoxicity was 62.7% (active). With Cc1nn2c(N3CCN(C(=O)c4ccco4)CC3)cc(C(C)(C)C)nc2c1-c1ccccc1 the cytotoxicity was 70.2% (active). Compound CCOC(=O)C(C)Oc1cccc2c(=O)n(CC(=O)N3CCN(C(=O)OCC)CC3)ccc12 (stereo not drawn) has a cytotoxicity of -16.7%. Compound Cc1ccc(NC(=O)NC2CCCCC2)cc1Cl has a cytotoxicity of -4%. In the case of COc1cc(NS(=O)(=O)c2ccc(C)cc2)c2ncccc2c1, the cytotoxicity was 69.8% (active). Work on Cc1n[nH]c(=O)nc1NCc1ccccc1 yielded a cytotoxicity of -17%. In the case of Cc1cc2nc(SCCN3CCCC3)[nH]c2cc1C, the cytotoxicity was 16.7%. Compound Oc1ccccc1Nc1nc(NCC2CCCO2)c2ccccc2n1 (stereo not drawn) has a cytotoxicity of 12.1%. With Cc1ccc2cccc(OC(=O)c3ccc4c(c3)OCCO4)c2n1 the cytotoxicity was 54.5% (active). In the case of COc1ccc(Cl)cc1S(=O)(=O)N1CCN(C(=O)c2cc(OC)c(OC)c(OC)c2)CC1, the cytotoxicity was -3.4%. Compound CCOC(=O)c1sc2nc(NC(=O)C(C)(C)C)sc2c1C has a cytotoxicity of 2.1%. In the case of Cc1cc(=O)[nH]c2ccccc12, the cytotoxicity was -5.7%. For O=C(Nc1ccccc1Cl)c1c(F)c(F)c(F)c(F)c1F, the cytotoxicity was 0.3%. In the case of COc1cc2c(cc1OC)CN(C(=O)CSc1nnc3scc(-c4ccccc4)n13)CC2, the cytotoxicity was 1.3%. With Cc1cccn2c(=O)c3cc(C(=O)NCCN4CCOCC4)c(=N)n(CCc4ccccc4)c3nc12 the cytotoxicity was 10.9%. With Cc1ccc(-c2nn3c(C)nnc3s2)cc1NC(=O)c1ccc(Br)o1 the cytotoxicity was -0.3%. In the case of CCOC(=O)Cc1cc(=O)[nH]c(Nc2nc3ccccc3o2)n1, the cytotoxicity was -12.3%. Cc1ccc(N2CC(C(=O)N3CCN(c4ccccc4)CC3)CC2=O)cc1 (stereo not drawn) gave a cytotoxicity of 30.6%. Compound COC(=O)Nc1ccc(S(=O)(=O)N2CCN(C)CC2)cc1 has a cytotoxicity of 10.6%. CCOC(=O)Cn1nc(-c2ccc(Cl)cc2)cc1N showed a cytotoxicity of 0.5%. Cc1oc(-c2ccc(F)cc2)cc1-c1nn2c(-c3ccco3)nnc2s1 showed a cytotoxicity of -11.2%. With CCOC(=O)c1ccccc1NC(=O)c1ccccc1SC the cytotoxicity was 21.6%. With Cc1cccc(-c2nnc(NC(=O)c3ccc(Cl)cc3)o2)c1 the cytotoxicity was 87.9% (active). Work on COc1ccc(-n2nnc3c(=O)n(CC(=O)NCC4CCCO4)cnc32)cc1 (stereo not drawn) yielded a cytotoxicity of -5%. Work on CCOC(=O)c1ccc(NC(=O)CCc2nc(-c3ccccc3)no2)cc1 yielded a cytotoxicity of -8%. For COC(=O)Nc1nc2ccc(C(=O)c3ccccc3)cc2[nH]1, the cytotoxicity was 67.2% (active). In the case of COCCOC(=O)c1[nH]c2c(c1C)C(=O)C(C(=O)OC)C(C)C2 (stereo not drawn), the cytotoxicity was 0%. Work on COc1ccc(-c2cc(C(F)(F)F)nc(SCC(=O)N3CC(C)OC(C)C3)n2)cc1OC (stereo not drawn) yielded a cytotoxicity of -1.3%. With CCOC(=O)C1CCN(C(c2cccnc2)c2c(NC(=O)c3ccco3)sc(C)c2C)CC1 (stereo not drawn) the cytotoxicity was 82.5% (active). In the case of Cc1ccc(/C(O)=C2\C(=O)C(=O)N(c3cc(C)on3)C2c2cccc(Br)c2)cc1 (stereo not drawn), the cytotoxicity was 48.2%. For CN(c1ccccc1)S(=O)(=O)c1ccc(C(=O)Nc2nnc(-c3ccc(F)cc3)o2)cc1, the cytotoxicity was 62.8% (active). In the case of COc1ccc(OC)c(NC(=O)c2cc3ccccc3o2)c1, the cytotoxicity was -12.4%. For Cc1ccc(C(=O)Nc2ncc(Cc3ccc(F)cc3)s2)o1, the cytotoxicity was 61.5% (active). Compound COc1cc(OC)cc(-c2cc(NC(C)=O)n[nH]2)c1 has a cytotoxicity of -2%. Work on c1ccc(-c2nc(N3CCCCCC3)nc(-n3ccnc3)n2)cc1 yielded a cytotoxicity of -10.1%. With C=CCn1c(SCC(=O)Nc2ccc(C(=O)OCC)cc2)nnc1-c1cccs1 the cytotoxicity was -6.9%. Compound CN(C)c1nc(SCCOC(=O)Nc2ccccc2)nc(N(C)C)n1 has a cytotoxicity of 16.1%. With O=C(CN(C1CCCCC1)S(=O)(=O)c1ccc(Cl)cc1)NCc1cccnc1 the cytotoxicity was -28.1%. For CC(C)CC(NC(=O)COc1ccccc1)C(=O)O (stereo not drawn), the cytotoxicity was 5.6%. COc1ccccc1Cn1c2nc3ccccc3nc2c2c(=O)n(CC(C)C)cnc21 gave a cytotoxicity of 5%. Compound COc1cccc(-c2nnc(NC(C)=O)o2)c1 has a cytotoxicity of 9.5%. O=C(COc1ccccc1Cl)NCc1ccncc1 gave a cytotoxicity of -2.3%. N#CC1=C(N)n2c(s/c(=C\c3ccco3)c2=O)=C(C#N)C1c1ccco1 (stereo not drawn) gave a cytotoxicity of 5.8%. CCCCOc1cc(C)nc(NCc2ccccc2)n1 gave a cytotoxicity of -11.6%. Compound Cc1ccc(-n2c(SCC(=O)NCc3ccco3)nc3sc(C)c(C)c3c2=O)cc1 has a cytotoxicity of -4%. Cc1nn(-c2ccccc2)c(C)c1C(=O)OC/C(O)=C(\C#N)c1nc2ccccc2[nH]1 gave a cytotoxicity of 13%. CN(C)Cc1c(O)ccc2occ(C(=O)c3ccccc3)c12 showed a cytotoxicity of 6.6%. Work on COc1ccc(CC(C)N2CCN(c3ccccc3OC)CC2)cc1OC (stereo not drawn) yielded a cytotoxicity of 8.7%. Compound Cc1cc(C)nc(NS(=O)(=O)c2ccccc2)n1 has a cytotoxicity of 16.4%. COc1ccc2c(c1)c(=O)cc(C)n2CC(=O)NCc1ccco1 gave a cytotoxicity of 6.1%. With COc1ccc(C)cc1NC(=O)CN(c1ccccc1)S(C)(=O)=O the cytotoxicity was -2.4%. Work on Cc1cc(C)c(NC(=O)CN2CCN3CCCC3C2)c(C)c1 (stereo not drawn) yielded a cytotoxicity of 2.9%. CCc1cc2c(N3CCN(c4nnc(CC)s4)CC3)ncnc2s1 gave a cytotoxicity of 19.4%. Cc1nn(Cc2ccc(C(=O)NC3CCCCC3)o2)c(C)c1Br gave a cytotoxicity of 10.5%. Compound Cc1ccc(C)c(N2CCN(C(=O)c3ccc(NS(=O)(=O)c4c(C)noc4C)cc3)CC2)c1 has a cytotoxicity of 17.4%. Work on Cc1cc(C(=O)CSc2nnc(Nc3ccccc3)s2)c(C)n1CC1CCCO1 (stereo not drawn) yielded a cytotoxicity of 1.1%. CCOc1ccc(-c2n[nH]c(C)c2-c2ccccc2OC)c(O)c1 showed a cytotoxicity of -3.5%. For C=CCn1cnc2c(c1=O)c1nc3ccccc3nc1n2/N=C/c1cccc(OC)c1OC, the cytotoxicity was 59.6% (active).
